# Test results: PubChem BioAssay (Tox21)
# Inconclusive results are not listed. Where a call stands in place of a potency, no number is given. Active and inactive are the calls of the source. Unless noted, calls follow the shape of the dose curve; as a rule, active = well fitted curve in the direction sought with a large enough effect in the repeat runs; inconclusive = weak or mixed curves; inactive = no such curve, though single readings can be large; an effect the other way counts as inactive or inconclusive.
# Tests used:
# [1] = qHTS assay to identify small molecule agonists of the peroxisome proliferator-activated receptor delta (PPARd) signaling pathway - cell viability counter screen (AID 743211); also: nearly all actives have a fitted effect of over 55% in size; also: potency is read from the fitted curve at half-maximal effect
# Outline: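 HEK293H PPARd-bla, 3000 cells/well; 5 h preincubation 37C/5% CO2; cpd in DMSO, 17 h 37C; B/G FRET substrate 2 h RT; CellTiter-Glo 30 min RT, luminescence.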
# [2] = target: Peroxisome proliferator-activated receptor delta (Homo sapiens) (UniProt Q03181); assay: qHTS assay to identify small molecule agonists of the peroxisome proliferator-activated receptor delta (PPARd) signaling pathway (AID 743212; calls by dose curve)
# Outline: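 Tox21 library screened in GeneBLAzer PPARd UAS-bla HEK293H cells. After compound treatment at 37 C, a FRET-based beta-lactamase substrate was applied for 2 h and fluorescence recorded.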
# [3] = target: Vitamin D3 receptor (Homo sapiens) (UniProt P11473); assay: qHTS assay to identify small molecule agonists of the vitamin D receptor (VDR) signaling pathway (AID 743222; calls by dose curve)
# Outline: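 Fluorescence from cleaved LiveBLAzer B/G FRET substrate served as readout. VDR-bla cells had been treated 16 h at 37C with test compounds in DMSO, following a 4 h settling period, and substrate was loaded for 2 h at RT.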
# [4] = target: Peroxisome proliferator-activated receptor delta (Homo sapiens) (UniProt Q03181); assay: qHTS assay to identify small molecule antagonists of the peroxisome proliferator-activated receptor delta (PPARd) signaling pathway (AID 743215; active = well fitted inhibition curve with a large enough effect in the signal ratio in the repeat runs, not every such curve was filed as active; the % refers to the signal ratio;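 also: cells stimulated with agonist L165041 at 300 nM final during compound exposure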; also: potency is read from the fitted curve at half-maximal effect)
# Outline: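 Plated HEK293H PPARd-bla cells rested 5 h at 37 C and 5% CO2. Compound, then agonist L165041 at 300 nM final, was added; 17 h at 37 C followed. Substrate loading, 2 h room temperature, fluorescence measured.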
# [5] = target: Vitamin D3 receptor (Homo sapiens) (UniProt P11473); assay: qHTS assay to identify small molecule antagonists of the vitamin D receptor (VDR) signaling pathway (AID 743223; active = well fitted inhibition curve with a large enough effect in the signal ratio in the repeat runs, not every such curve was filed as active; the % refers to the signal ratio; also: potency is read from the fitted curve at half-maximal effect)
# Outline: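 Antagonist mode uses 1alpha,25-dihydroxyvitamin D3 at 3 nM final as stimulus. VDR-bla cells receive compounds in DMSO, incubate 16 h at 37C, then a beta-lactamase FRET substrate for 2 h at room temperature before fluorescence measurement.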
# [6] = qHTS assay to identify small molecule antagonists of the peroxisome proliferator-activated receptor delta (PPARd) signaling pathway - cell viability counter screen (AID 743213); also: nearly all actives have a fitted effect of over 50% in size; also: potency is read from the fitted curve at half-maximal effect
# Outline: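 Viability counter-screen, qHTS format: PPARd-bla HEK293H, L165041 300 nM final, 17 h compound exposure at 37 C, CellTiter-Glo luminescence after 30 min RT.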
# [7] = qHTS assay to identify small molecule agonists of the farnesoid-X-receptor (FXR) signaling pathway - cell viability counter screen (AID 743218); also: nearly all actives have a fitted effect of over 45% in size; also: potency is read from the fitted curve at half-maximal effect
# Outline: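 Viability of FXR-bla HEK 293T cells is measured by ATP-based CellTiter-Glo luminescence following 16 h compound treatment at 37 C and a prior 2 h room-temperature beta-lactamase substrate step.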
# [8] = qHTS assay to identify small molecule antagonists of the farnesoid-X-receptor (FXR) signaling pathway - cell viability counter screen (AID 743221; active = well fitted cell-killing curve with a large enough effect in the repeat runs, not every such curve was filed as active; also: nearly all actives have a fitted effect of over 50% in size; also: potency is read from the fitted curve at half-maximal effect)
# Outline: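 Luminescence from CellTiter-Glo measures cytotoxicity in GeneBLAzer FXR-UAS-bla HEK 293T cells. Cells were exposed to compounds with 50 uM chenodeoxycholic acid (final) for 16 h at 37 C, in wells also used for the reporter readout.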
# [9] = target: Bile acid receptor (Homo sapiens) (UniProt Q96RI1); assay: qHTS assay to identify small molecule agonists of the farnesoid-X-receptor (FXR) signaling pathway (AID 743220; active = well fitted activation curve with a large enough effect in the signal ratio in the repeat runs, not every such curve was filed as active; the % refers to the signal ratio)
# Outline: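 FXR-UAS-bla HEK 293T cells carrying a UAS-driven beta-lactamase reporter were plated for 5 h at 37C/5% CO2, then exposed to DMSO-dissolved Tox21 10K compounds for 16 h at 37C. A LiveBLAzer B/G FRET substrate was loaded for 2 h at room temperature before fluorescence reading.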
# [10] = target: Bile acid receptor (Homo sapiens) (UniProt Q96RI1); assay: qHTS assay to identify small molecule antagonists of the farnesoid-X-receptor (FXR) signaling pathway (AID 743217; active = well fitted inhibition curve with a large enough effect in the signal ratio in the repeat runs, not every such curve was filed as active; the % refers to the signal ratio)
# Outline: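 Screen of the Tox21 10K library in quantitative HTS format using FXR-UAS-bla HEK 293T reporter cells. Agonist chenodeoxycholic acid, 50 uM final, added with compounds; 16 h incubation at 37 °C; beta-lactamase FRET fluorescence measured.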
# Bile acid receptor (Homo sapiens), sequence (Q96RI1 whole entry, looked up): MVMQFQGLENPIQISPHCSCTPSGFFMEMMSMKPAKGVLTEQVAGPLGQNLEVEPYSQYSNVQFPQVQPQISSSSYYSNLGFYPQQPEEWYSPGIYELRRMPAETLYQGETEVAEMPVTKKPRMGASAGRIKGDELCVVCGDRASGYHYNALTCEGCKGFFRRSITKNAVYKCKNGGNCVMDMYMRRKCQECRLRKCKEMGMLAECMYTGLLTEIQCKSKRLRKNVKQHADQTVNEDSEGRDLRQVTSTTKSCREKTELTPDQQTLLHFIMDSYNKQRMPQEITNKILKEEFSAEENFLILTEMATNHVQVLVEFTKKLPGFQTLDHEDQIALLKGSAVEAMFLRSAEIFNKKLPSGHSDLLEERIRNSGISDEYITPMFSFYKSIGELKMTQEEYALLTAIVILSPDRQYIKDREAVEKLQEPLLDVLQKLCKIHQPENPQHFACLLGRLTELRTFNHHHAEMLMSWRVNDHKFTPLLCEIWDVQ
# Vitamin D3 receptor (Homo sapiens), sequence (P11473 whole entry, looked up): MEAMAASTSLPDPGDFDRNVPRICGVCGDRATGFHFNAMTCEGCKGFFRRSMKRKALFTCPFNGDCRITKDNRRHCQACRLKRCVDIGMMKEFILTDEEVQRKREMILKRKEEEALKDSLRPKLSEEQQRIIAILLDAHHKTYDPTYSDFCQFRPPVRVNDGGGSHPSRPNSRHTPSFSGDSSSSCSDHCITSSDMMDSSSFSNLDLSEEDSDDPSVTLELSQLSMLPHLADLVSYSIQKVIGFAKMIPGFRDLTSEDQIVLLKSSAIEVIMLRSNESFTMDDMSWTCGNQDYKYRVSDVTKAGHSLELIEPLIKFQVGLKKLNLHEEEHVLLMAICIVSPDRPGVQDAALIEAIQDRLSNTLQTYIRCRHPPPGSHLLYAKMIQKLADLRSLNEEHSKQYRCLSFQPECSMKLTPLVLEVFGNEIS
# Peroxisome proliferator-activated receptor delta (Homo sapiens), sequence (Q03181 whole entry, looked up): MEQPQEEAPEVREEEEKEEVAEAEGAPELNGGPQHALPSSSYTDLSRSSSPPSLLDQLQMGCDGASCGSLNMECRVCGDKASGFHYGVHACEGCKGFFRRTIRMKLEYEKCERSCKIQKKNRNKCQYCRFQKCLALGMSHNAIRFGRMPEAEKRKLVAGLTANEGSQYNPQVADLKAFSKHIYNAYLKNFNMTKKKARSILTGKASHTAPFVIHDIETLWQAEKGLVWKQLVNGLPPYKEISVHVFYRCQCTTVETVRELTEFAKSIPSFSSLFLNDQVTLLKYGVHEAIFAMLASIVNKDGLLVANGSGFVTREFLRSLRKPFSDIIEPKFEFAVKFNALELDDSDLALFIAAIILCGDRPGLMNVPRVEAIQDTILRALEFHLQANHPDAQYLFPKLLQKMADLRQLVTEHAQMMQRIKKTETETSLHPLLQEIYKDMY
structure (smiles),measurement,setting,value
CCCCCCCCCCCCN1CCCC1=O,Potency,[1],54.9 µM (active)
same,outcome,[2],inactive
same,outcome,[3],inactive
c1ccc(-c2ccc(C(c3ccccc3)n3ccnc3)cc2)cc1 (centres undefined),Potency,[1],29.8 µM (active)
same,outcome,[2],inactive
same,Potency,[4],26.6 µM (active)
same,outcome,[3],inactive
same,Potency,[5],inactive
O=C1CCCCCCCCCCCCCC1,Potency,[1],inactive
same,outcome,[2],inactive
same,Potency,[6],inactive
same,Potency,[4],inactive
same,Potency,[7],inactive
same,Potency,[8],inactive
same,outcome,[3],inactive
same,Potency,[5],inactive
CCOc1ccc([N+](=O)[O-])cc1,Potency,[1],49.7 µM (active)
same,Potency,[6],44.3 µM (active)
CCCCCCCCCC[N+](C)(CCCCCCCCCC)CCC[Si](OC)(OC)OC,Potency,[1],9.77 µM (active)
same,outcome,[2],inactive
same,Potency,[6],9.77 µM (active)
same,Potency,[4],inactive
same,Potency,[7],8.71 µM (active)
same,Potency,[5],inactive
Clc1nc(C(Cl)(Cl)Cl)c(Cl)c(Cl)c1Cl,Potency,[1],34.7 µM (active)
same,Potency,[6],inactive
same,Potency,[4],inactive
same,Potency,[7],inactive
same,outcome,[9],inactive
CN(C/C=C/c1ccccc1)Cc1cccc2ccccc12,outcome,[2],inactive
same,Potency,[4],inactive
same,outcome,[9],inactive
same,Potency,[8],inactive
CN1CC[C@H](c2c(O)cc(O)c3c(=O)cc(-c4ccccc4Cl)oc23)[C@H](O)C1,Potency,[1],inactive
same,Potency,[6],inactive
same,Potency,[7],inactive
same,Potency,[8],inactive
CCSCC,Potency,[10],inactive
same,Potency,[7],inactive
same,Potency,[8],inactive
C[C@H]1O[C@@H](O[C@H]2CC[C@@]3(C)[C@H](CC[C@@H]4[C@@H]3C[C@@H](O)[C@]3(C)[C@@H](C5=CC(=O)OC5)CC[C@]43O)C2)C[C@H](O)[C@@H]1O[C@H]1C[C@H](O)[C@H](O[C@H]2C[C@H](O)[C@H](O[C@@H]3O[C@H](CO)[C@@H](O)[C@H](O)[C@H]3O)[C@@H](C)O2)[C@@H](C)O1,Potency,[1],0.298 µM (active)
same,outcome,[9],inactive
CCCCCN=C(N)N/N=C/c1c[nH]c2ccc(OC)cc12,Potency,[1],8.41 µM (active)
same,Potency,[6],33.5 µM (active)
same,Potency,[7],13.3 µM (active)
same,Potency,[8],29.8 µM (active)
same,Potency,[5],13.4 µM (active)
CCCOC(=O)c1ccc(O)cc1,outcome,[2],inactive
Cc1cc(F)ccc1-c1cc(N2CC[C@@H](O)[C@H]2CO)ncc1N(C)C(=O)C(C)(C)c1cc(C(F)(F)F)cc(C(F)(F)F)c1,Potency,[1],13.6 µM (active)
same,Potency,[6],13.6 µM (active)
same,Potency,[7],13.6 µM (active)
same,Potency,[8],15.3 µM (active)
same,Potency,[5],21.5 µM (active)
C=CCc1cc(S(=O)(=O)c2ccc(O)c(CC=C)c2)ccc1O,Potency,[1],43.6 µM (active)
same,Potency,[8],inactive
same,Potency,[5],inactive
S=C1NC=NC2N=CNC12 (centres undefined),Potency,[7],11 µM (active)
same,outcome,[9],inactive
same,outcome,[3],inactive
same,Potency,[5],inactive
O=C(CCCCCCCCc1cccnc1)N1CCC(C=C(c2ccccc2)c2ccccc2)CC1,Potency,[1],12.3 µM (active)
same,Potency,[7],24.5 µM (active)
same,Potency,[8],inactive
same,Potency,[5],inactive
Cc1ccc2nc(-c3ccc(N)cc3)sc2c1S(=O)(=O)O,Potency,[8],inactive
CN(C[C@@H](CC[N+]12CCC(C3CCCCC3)(CC1)CC2)c1ccc(Cl)c(Cl)c1)C(=O)c1cc(C(F)(F)F)cc(C(F)(F)F)c1,Potency,[1],17.4 µM (active)
same,Potency,[6],24.5 µM (active)
same,Potency,[7],54.9 µM (active)
same,Potency,[8],27.5 µM (active)
CCCCC/C=C\C=C\C(=O)OCC,outcome,[9],inactive
same,outcome,[3],inactive
C=C1C(CCl)(CCl)C2(Cl)C(Cl)C(Cl)C1(Cl)C2(Cl)Cl (centres undefined),Potency,[1],34.3 µM (active)
same,Potency,[7],48.4 µM (active)
Cc1cc(Br)ccc1NC(=O)CCl,Potency,[1],24.5 µM (active)
same,Potency,[6],24.5 µM (active)
same,Potency,[7],24.5 µM (active)
same,Potency,[8],19.5 µM (active)
O=C1OC(O)C(C(Cl)Cl)=C1Cl (centres undefined),outcome,[2],inactive
same,Potency,[8],inactive
same,outcome,[3],inactive
O=C(Nc1ccccc1)c1cc(Cl)ccc1O,Potency,[7],38.9 µM (active)
same,outcome,[9],inactive
same,outcome,[3],inactive
COc1cc(/C=C/C(=O)CC(=O)/C=C/c2ccc(O)c(OC)c2)ccc1O,Potency,[1],34.9 µM (active)
same,Potency,[7],24.7 µM (active)
same,Potency,[8],43.9 µM (active)
O=[N+]([O-])c1ccc(O)c2ncccc12,Potency,[7],inactive
same,outcome,[9],inactive
same,Potency,[8],inactive
same,Potency,[5],9.52 µM (active)
O=C1OC(=O)c2cc(-c3ccc4c(c3)C(=O)OC4=O)ccc21,Potency,[6],54.9 µM (active)
same,Potency,[8],inactive
same,outcome,[3],inactive
same,Potency,[5],inactive
COc1cccc(-c2ccc(/C=C\CN3CCCCCC3)cc2Cl)c1,Potency,[1],48.7 µM (active)
same,Potency,[4],inactive
same,Potency,[10],inactive
same,outcome,[9],inactive
same,outcome,[3],inactive
Cc1ccc(Cl)c(N)c1Cl,outcome,[2],inactive
same,Potency,[8],inactive
CC1=C(/C=C/C(C)=C/C=C/C(C)=C\C(=O)O)C(C)(C)CCC1,Potency,[6],inactive
CC(C)c1ccc2sc3ccccc3c(=O)c2c1,Potency,[10],inactive
same,Potency,[7],inactive
same,Potency,[8],inactive
CC(O)(c1ccc(Cl)cc1)c1ccc(Cl)cc1,outcome,[2],inactive
same,Potency,[6],inactive
same,Potency,[4],inactive
same,Potency,[10],inactive
same,Potency,[7],inactive
same,outcome,[9],inactive
same,Potency,[8],inactive
same,outcome,[3],inactive
O=C(CCN1CCC(c2ccccc2)C1)c1ccc2c(c1)OCCO2 (centres undefined),Potency,[1],inactive
same,Potency,[6],inactive
same,Potency,[7],inactive
same,Potency,[8],inactive
same,outcome,[3],inactive
COc1cc([C@@H]2c3cc4c(cc3[C@@H](O[C@@H]3O[C@@H]5CO[C@@H](C)O[C@H]5[C@H](O)[C@H]3O)[C@H]3COC(=O)[C@H]23)OCO4)cc(OC)c1O,outcome,[2],inactive
same,Potency,[6],21.6 µM (active)
same,Potency,[10],inactive
same,Potency,[7],inactive
same,outcome,[9],inactive
same,Potency,[8],inactive
